# Data published in PubChem BioAssay (Tox21).
# “And” between values parts separate entries of the source, which are not always exact repeats. Equal values may be shown once. Results filed as inconclusive are left out. Where a call stands in place of a potency, no number is given. The source holds several records for some structures; these can differ, active in one and inactive in another. The source made the active and inactive calls. Unless noted, the call rests on the fitted dose curve; in most records, active means well fitted curve in the direction sought with a large enough effect in the repeat runs; inconclusive means weak or mixed curves; inactive means no such curve, though single readings can be large; an effect the other way counts as inactive or inconclusive.
# Legend:
# [1] = qHTS assay to identify small molecule agonists of the hypoxia (HIF-1) signaling pathway - cell viability counter screen (AID 1224844; calls by dose curve; further: nearly all actives have a fitted effect of over 50% in size; further: potency means the concentration at half of the fitted maximal effect)
# In short: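 Cytotoxicity measured by CellTiter-Glo ATP luminescence in the wells also read for beta-lactamase signal. Cells were HRE-bla ME-180 (2,000/well, 0.5% dialyzed FBS), exposed to compounds for 17 h at 37C.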
# [2] = qHTS assay to identify small molecule agonists of H2AX (AID 1224845; active means well fitted activation curve with a large enough effect in the signal ratio in the repeat runs, not every such curve was filed as active; the % refers to the signal ratio; further: potency means the concentration at half of the fitted maximal effect)
# In short: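 Wild-type CHO-K1 cells, plated overnight, exposed 3hr at 37C to 15 concentrations (0.76% DMSO final). Lysed, then HTRF anti-pH2AX (S139) cryptate and anti-H2AX-d2 antibodies, 24 hr room temperature; 665/620 nm emission read.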
# [3] = qHTS assay to identify small molecule agonists of H2AX - cell viability counter screen (AID 1224847; calls by dose curve; further: nearly all actives have a fitted effect of over 30% in size; further: potency means the concentration at half of the fitted maximal effect)
# In short: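 CHO-K1 wt, 1000 cells/well, o/n 37C; cpds 15 conc, 3 h 37C, 0.76% DMSO; CellTiter-Glo, 30 min RT, luminescence.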
# [4] = qHTS assay to identify small molecule agonists of the estrogen related receptor (ERR) signaling pathway from Tox21 library (AID 1224849; calls by dose curve; further: nearly all actives have a fitted effect of over 15% in size); conditions: ERR reporter cell line, ONE-Glo luciferase, 18 h; at 92.4 µM (top of the series) unless noted
# In short: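 Luminescent agonist read-out (One-Glo, 30-minute room-temperature incubation) following 18-hour compound treatment at 37 C of the ERR cell line, which had been plated 6 hours before dosing.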
# [5] = qHTS RealTime-Glo MT Cell Viability Assay in HepG2 cells - 24 hour (AID 1224867); further: nearly all actives have a fitted effect of over 50% in size; further: potency means the concentration at half of the fitted maximal effect
# In short: (§1)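 qHTS, HepG2, 600 cells/well, RealTime-Glo (NanoLuc + prosubstrate) added with cells; 5 h preincubation; DMSO compound addition; 37 C; luminescence at 0/8/16/24/32/40 h.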
# [6] = qHTS RealTime-Glo MT Cell Viability Assay in HEK293 cells - 32 hour (AID 1224868); further: nearly all actives have a fitted effect of over 50% in size; further: potency means the concentration at half of the fitted maximal effect
# In short: (§2)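 Assay medium contained NanoLuc luciferase plus cell-permeant prosubstrate, added with HEK293 cells at 600 cells/well. After 5 h at 37 C/5% CO2 compounds were added; plates stayed at 37 C for 40 h with serial luminescence reads.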
# [7] = A CellTox Green Cytotoxicity Assay to monitor cytotoxicity in HEK293 cells - 0 hour (AID 1224869); further: nearly all actives have a fitted effect of over 50% in size
# In short: (§3)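 Fluorescence from a DNA-binding dye excluded by viable cells was measured repeatedly in the same HEK293 wells (600 cells/well) during continuous compound exposure at 37 C. Each assay gives one read point: 0, 8, 16, 24, 32 or 40 h.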
# [8] = A CellTox Green Cytotoxicity Assay to monitor cytotoxicity in HEK293 cells - 40 hour (AID 1224871); further: nearly all actives have a fitted effect of over 45% in size; further: potency means the concentration at half of the fitted maximal effect
# In short: as §3
# [9] = qHTS RealTime-Glo MT Cell Viability Assay in HEK293 cells - 16 hour (AID 1224872); further: nearly all actives have a fitted effect of over 50% in size; further: potency means the concentration at half of the fitted maximal effect
# In short: as §2
# [10] = qHTS RealTime-Glo MT Cell Viability Assay in HepG2 cells - 8 hour (AID 1224873); further: nearly all actives have a fitted effect of over 55% in size; further: potency means the concentration at half of the fitted maximal effect
# In short: (§4)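 HepG2 cells (600/well) mixed with RealTime-Glo MT reagent, settled 5 h at 37 C/5% CO2 before compound addition. Nonlytic NanoLuc luminescence from viable-cell prosubstrate reduction read repeatedly during 40 h treatment at 37 C.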
# [11] = qHTS RealTime-Glo MT Cell Viability Assay in HEK293 cells - 40 hour (AID 1224874); conditions: RealTime-Glo luminescence; max response: stronger effect = lower value; further: nearly all actives have a fitted effect of over 50% in size; further: potency means the concentration at half of the fitted maximal effect
# In short: (§5)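 Luminescence, which tracks viable cell number through reduction of the prosubstrate to a NanoLuc substrate, was read over continuous 37 C culture. Cells (600/well) were premixed with reagent and rested 5 h before 23 nL of compound in DMSO was pinned.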
# [12] = A CellTox Green Cytotoxicity Assay to monitor cytotoxicity in HEK293 cells - 24 hour (AID 1224875); further: nearly all actives have a fitted effect of over 45% in size; further: potency means the concentration at half of the fitted maximal effect
# In short: as §3
# [13] = qHTS RealTime-Glo MT Cell Viability Assay in HepG2 cells - 32 hour (AID 1224877); further: nearly all actives have a fitted effect of over 55% in size; further: potency means the concentration at half of the fitted maximal effect
# In short: as §1
# [14] = A CellTox Green Cytotoxicity Assay to monitor cytotoxicity in HepG2 cells - 24 hour (AID 1224878); further: nearly all actives have a fitted effect of over 45% in size; further: potency means the concentration at half of the fitted maximal effect
# In short: (§6)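 Real-time cytotoxicity: fluorescence of a cell-impermeant cyanine dye binding DNA of dead HepG2 cells, measured repeatedly (0–40 h) during compound exposure at 37 C. Cells seeded 600/well with reagent, dosed after 5 h.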
# [15] = A CellTox Green Cytotoxicity Assay to monitor cytotoxicity in HepG2 cells - 40 hour (AID 1224879); further: nearly all actives have a fitted effect of over 40% in size; further: potency means the concentration at half of the fitted maximal effect
# In short: as §6
# [16] = qHTS RealTime-Glo MT Cell Viability Assay in HEK293 cells - 0 hour (AID 1224880); further: top concentration of the series differs between compounds; nearly all actives have a fitted effect of over 45% in size
# In short: as §5
# [17] = qHTS RealTime-Glo MT Cell Viability Assay in HepG2 cells - 40 hour (AID 1224870); further: nearly all actives have a fitted effect of over 50% in size; further: potency means the concentration at half of the fitted maximal effect
# In short: as §4
# [18] = A CellTox Green Cytotoxicity Assay to monitor cytotoxicity in HepG2 cells - 16 hour (AID 1224876); further: nearly all actives have a fitted effect of over 45% in size
# In short: as §6
# [19] = qHTS assay to identify small molecule agonists of the hypoxia (HIF-1) signaling pathway (AID 1224846; active means well fitted activation curve with a large enough effect in the signal ratio in the repeat runs, not every such curve was filed as active; the % refers to the signal ratio)
# In short: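 Compounds added to ME-180 cells carrying hypoxia-response-element beta-lactamase reporter (0.5% dialyzed FBS, 5 h preplating), 17 h at 37C; agonist activity detected by CCF4-AM B/G FRET read-out.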
# [20] = qHTS assay to identify small molecule antagonists of the estrogen related receptor (ERR) signaling pathway from Tox21 library (AID 1224848); further: nearly all actives have a fitted effect of over 50% in size; further: potency means the concentration at half of the fitted maximal effect
# In short: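 Quantitative high-throughput format: ERR reporter cells (2,000/well) pre-incubated 6 h, treated 18 h at 37 C with compounds in DMSO alongside positive and negative controls, then read by ONE-Glo luminescence.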
smiles,measurement,setting,value
N#CCCC(Br)(C#N)CBr (stereo not drawn),Potency,[1],19.5 µM (active)
same,Potency,[2],35.7 µM (active)
same,Potency,[3],127 µM (active)
same,"activity change, positive = activation",[4],-45.2% (inactive)
same,Potency,[5],38.9 µM (active)
same,Potency,[6],21.9 µM (active)
same,Potency,[7],inactive
same,Potency,[8],49 µM (active)
same,Potency,[9],38.9 µM (active)
same,Potency,[10],49 µM (active)
same,Potency,[11],21.9 µM (active)
same,Potency,[12],54.9 µM (active)
same,Potency,[13],34.7 µM (active)
same,Potency,[14],38.9 µM (active)
same,Potency,[15],24.5 µM (active)
same,Potency,[16],inactive
C[CH2][Hg][N]1C(=O)C2C(C1=O)C1(Cl)C(Cl)=C(Cl)C2(Cl)C1(Cl)Cl (stereo not drawn),Potency,[1],2.33 µM (active)
same,Potency,[2],10.7 µM (active)
same,Potency,[3],13.5 µM (active)
same,"activity change, positive = activation",[4],-76.3% [at 19 µM] (inactive)
same,Potency,[5],6.57 µM (active)
same,Potency,[6],2.33 µM (active)
same,cytotoxicity,[7],-0.189% [at 15.8 µM] (inactive)
same,Potency,[17],6.57 µM (active)
same,Potency,[8],4.65 µM (active)
same,Potency,[9],2.61 µM (active)
same,Potency,[10],7.37 µM (active)
same,Potency,[11],2.08 µM (active)
same,Potency,[12],4.65 µM (active)
same,Potency,[13],6.57 µM (active)
same,Potency,[15],6.57 µM (active)
CC(C)[C@H](C(=O)O[C@H](C#N)c1cccc(Oc2ccccc2)c1)c1ccc(Cl)cc1,Potency,[1],inactive
same,Potency,[2],inactive
same,Potency,[3],inactive
same,Potency,[5],inactive
same,Potency,[7],inactive
same,Potency,[17],inactive
same,Potency,[8],inactive
same,Potency,[12],inactive
same,Potency,[18],inactive
same,Potency,[13],inactive
same,Potency,[15],inactive
same,Potency,[16],inactive
CCCCCCCCCCCCCCCC[n+]1ccccc1,Potency,[1],57.5 µM (active) and inactive
same,Potency,[2],inactive
same,Potency,[7],inactive
same,Potency,[8],34.2 µM (active) [middle of 4 runs]
same,Potency,[9],21.6 µM (active) [middle of 4 runs]
same,Potency,[10],57.5 µM (active) and 49 µM (active) and 48.3 µM (active)
same,Potency,[15],15.5 µM (active) [middle of 4 runs]
same,Potency,[16],inactive
CCCCCCCCCCBr,Potency,[1],inactive
same,outcome,[19],inactive
same,Potency,[3],inactive
same,Potency,[20],inactive
same,"activity change, positive = activation",[4],1.61% (inactive)
same,Potency,[5],inactive
same,Potency,[7],inactive
same,Potency,[17],inactive
same,Potency,[8],inactive
same,Potency,[9],inactive
same,Potency,[10],inactive
same,max response,[11],-10.6% (inactive)
same,Potency,[12],inactive
same,Potency,[18],inactive
same,Potency,[13],inactive
same,Potency,[14],inactive
same,Potency,[15],inactive
same,Potency,[16],inactive
BrC(Br)Br,Potency,[1],inactive
same,outcome,[19],inactive
same,Potency,[3],inactive
same,Potency,[20],inactive
same,"activity change, positive = activation",[4],0.336% (inactive)
same,Potency,[5],inactive
same,Potency,[6],inactive
same,Potency,[7],inactive
same,Potency,[8],inactive
same,Potency,[9],inactive
same,Potency,[10],inactive
same,max response,[11],17.3% (inactive)
same,Potency,[12],inactive
same,Potency,[13],inactive
same,Potency,[14],inactive
same,Potency,[15],inactive
same,Potency,[16],inactive
CC(C)(C)C(O)/C(=C\c1ccc(Cl)cc1Cl)n1cncn1 (stereo not drawn),Potency,[1],inactive
same,outcome,[19],inactive
same,Potency,[3],122 µM (active)
same,Potency,[20],33 µM (active)
same,"activity change, positive = activation",[4],-63.4% (inactive)
same,Potency,[6],29.7 µM (active)
same,Potency,[7],inactive
same,Potency,[9],29.7 µM (active)
same,Potency,[11],26.5 µM (active)
same,Potency,[15],52.8 µM (active)
same,Potency,[16],inactive
COP(=S)(OC)Oc1cc(Cl)c(Br)cc1Cl,Potency,[1],inactive
same,Potency,[2],inactive
same,Potency,[5],inactive
same,Potency,[6],inactive
same,Potency,[7],inactive
same,Potency,[8],inactive
same,Potency,[9],inactive
same,Potency,[10],inactive
same,Potency,[12],inactive
same,Potency,[18],inactive
same,Potency,[13],inactive
same,Potency,[14],inactive
same,Potency,[15],inactive
same,Potency,[16],inactive
CC(=[OH+])/C=C(/C)[O-].CC(=[OH+])/C=C(\C)[O-].CC(=[OH+])/C=C(\C)[O-].[Al],Potency,[1],inactive
same,outcome,[19],inactive
same,Potency,[3],inactive
same,Potency,[5],inactive
same,Potency,[6],inactive
same,Potency,[7],inactive
same,Potency,[17],inactive
same,Potency,[8],inactive
same,Potency,[9],inactive
same,Potency,[10],inactive
same,Potency,[12],inactive
same,Potency,[18],inactive
same,Potency,[13],inactive
same,Potency,[14],inactive
same,Potency,[15],inactive
same,Potency,[16],inactive
OC(Cc1ccccc1Cl)(Cn1cncn1)C1(Cl)CC1 (stereo not drawn),Potency,[1],inactive
same,outcome,[19],inactive
same,Potency,[20],48.6 µM (active)
same,"activity change, positive = activation",[4],-38.2% (inactive)
same,Potency,[5],inactive
same,Potency,[6],49 µM (active)
same,Potency,[7],inactive
same,Potency,[17],inactive
same,Potency,[10],inactive
same,Potency,[11],49 µM (active)
same,Potency,[12],inactive
same,Potency,[18],inactive
same,Potency,[13],inactive
same,Potency,[14],inactive
same,Potency,[15],inactive
same,Potency,[16],inactive
